# Results published in PubChem BioAssay (Tox21).
# Unmarked numbers belong to inactive results. Inconclusive results are not listed. A call without a number means that no potency is given here. Activity calls are given as the source filed them. Unless noted, calls follow the shape of the dose curve; as a rule, active = well fitted curve in the direction sought with a large enough effect in the repeat runs; inconclusive = weak or mixed curves; inactive = no such curve, though single readings can be large; an effect the other way counts as inactive or inconclusive.
# What was measured:
# [1] = qHTS assay for small molecule agonists of the p53 signaling pathway (AID 651631; calls by dose curve; also: nearly all actives have a fitted effect of over 15% in size)
# How it was run: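 Testing took place in human colorectal HCT-116 cells with stable p53RE-driven beta-lactamase. After 16 h of compound exposure at 37 °C, a FRET substrate was added and fluorescence recorded 2 h later.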
# [2] = qHTS assay for small molecules that induce genotoxicity in human embryonic kidney cells expressing luciferase-tagged ATAD5 (AID 651632); also: nearly all actives have a fitted effect of over 15% in size
# How it was run: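 Increased luciferase signal from ATAD5-tagged reporter cells indicates DNA-damage-driven ATAD5 induction. HEK293T cells are treated for 16 hr at 37C before detection with Amplite.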
# [3] = qHTS assay for small molecule agonists of the p53 signaling pathway - cell viability (AID 651633; calls by dose curve; also: series mostly up to about 83 µM; nearly all actives have a fitted effect of over 30% in size)
# How it was run: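 p53RE-bla cells were treated with compound for 16 hours at 37 C. Cytotoxicity was then measured as CellTiter-Glo luminescence after 30 min at room temperature.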
# [4] = qHTS assay for small molecules that induce genotoxicity in human embryonic kidney cells expressing luciferase-tagged ATAD5 - cell viability (AID 651634; calls by dose curve; also: nearly all actives have a fitted effect of over 25% in size)
# How it was run: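 Cytotoxicity counterscreen in HEK293T cells bearing an ATAD5-luciferase reporter: live-cell protease activity measured by CellTiter-Fluor fluorescence after 15.5 hr compound exposure.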
# [5] = qHTS assay for small molecule disruptors of the mitochondrial membrane potential - cell viability (AID 720634; calls by dose curve;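 also: human HepG2 liver cancer cells; series mostly up to about 83 µM; nearly all actives have a fitted effect of over 20% in size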)
# How it was run: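 After overnight attachment at 37 C, HepG2 cells received compound or DMSO vehicle for 1 hr. Viability is then taken from ATP-driven luminescence following a 30 min room-temperature CellTiter-Glo step.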
# [6] = qHTS assay for small molecule disruptors of the mitochondrial membrane potential (AID 720635); also: potency is read from the fitted curve at half-maximal effect
# How it was run: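 HepG2 cells exposed to compound 1 hr at 37C, then Mito-MPS dye 30 min. Ratio read of aggregate (540/590 nm) versus monomer (490/535 nm) fluorescence.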
# [7] = qHTS assay to test for compound auto fluorescence at 590 nm (red) in HepG2 cells (AID 720674)
# How it was run: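 HepG2 cells, 2,000 per well in MEM with 10% FBS, attached overnight at 37 C, then got 23 nL compound or DMSO. After 1 hr at 37 C, 5% CO2, red fluorescence was read at 540/590 nm against Rose Bengal sodium as reference.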
# [8] = qHTS assay to test for compound auto fluorescence at 535 nm (green) in HepG2 cells (AID 720675)
# [9] = qHTS assay to test for compound auto fluorescence at 460 nm (blue) in HEK293 cells (AID 720678)
# How it was run: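 HEK293 cells (2,000/well, medium with 10% dialyzed FBS) attached 4-5 hr, then exposed to compound overnight at 37C, 5% CO2. Blue fluorescence read at 405/460 nm, with triamterene as reference fluorophore.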
# [10] = qHTS assay to test for compound auto fluorescence at 590 nm (red) in HEK293 cells (AID 720679)
# How it was run: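 HEK293 cells (2,000/well, 10% dialyzed FBS) attached 4-5 hr, then dosed with compound or DMSO and incubated overnight at 37C, 5% CO2. Red fluorescence read at 540/590 nm, Rose Bengal sodium as reference fluorophore.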
# [11] = qHTS assay to test for compound auto fluorescence at 535 nm (green) in HEK293 cells (AID 720680)
# [12] = qHTS assay to test for compound auto fluorescence at 535 nm (green) in HEK293 cell free culture (AID 720682)
# How it was run: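 DMEM + 10% FBS, cell-free; cpd or DMSO pinned in; Ex485/Em535 read; output as fluorescein-equivalent signal.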
# [13] = qHTS assay to test for compound auto fluorescence at 590 nm (red) in HEK293 cell free culture (AID 720683)
# How it was run: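 Cell-free wells of DMEM with 10% FBS received compound, and intrinsic fluorescence was read at excitation/emission 540/590 nm. Values expressed as equivalence to Rose Bengal sodium.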
# [14] = qHTS assay to test for compound auto fluorescence at 590 nm (red) in HepG2 cell free culture (AID 720684)
# How it was run: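 Compounds are added to culture medium (MEM, 10% FBS) lacking cells, then fluorescence is read at excitation 540 nm, emission 590 nm, with Rose Bengal sodium as the equivalency standard.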
# [15] = qHTS assay to test for compound auto fluorescence at 460 nm (blue) in HepG2 cell free culture (AID 720685)
# How it was run: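 Compound (23 nL) or DMSO pinned into cell-free MEM with 10% FBS; blue fluorescence read at 405/460 nm excitation/emission, expressed as auto-fluorescence equivalency to triamterene.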
# [16] = qHTS assay to test for compound auto fluorescence at 535 nm (green) in HepG2 cell free culture (AID 720686)
# [17] = qHTS assay to test for compound auto fluorescence at 460 nm (blue) in HepG2 cells (AID 720687)
# How it was run: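 HepG2 cells in MEM with 10% FBS, attached overnight at 37 C, were exposed to compound or DMSO for 1 hr at 37 C, 5% CO2. Blue fluorescence was read at 405/460 nm, with triamterene as reference fluorophore.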
# [18] = target: Glucocorticoid receptor (Homo sapiens) (UniProt P04150); assay: qHTS assay to identify small molecule agonists of the glucocorticoid receptor (GR) signaling pathway (AID 720691; active = well fitted activation curve with a large enough effect in the signal ratio in the repeat runs, not every such curve was filed as active; the % refers to the signal ratio)
# How it was run: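 Agonist mode in a HeLa line carrying a GRE-controlled beta-lactamase reporter. Compounds act for 18 h at 37 C before a 2 h room-temperature FRET substrate step and fluorescence reading.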
# [19] = target: Glucocorticoid receptor (Homo sapiens) (UniProt P04150); assay: qHTS assay to identify small molecule antagonists of the glucocorticoid receptor (GR) signaling pathway (AID 720692; active = well fitted inhibition curve with a large enough effect in the signal ratio in the repeat runs, not every such curve was filed as active; the % refers to the signal ratio)
# How it was run: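 Cells plated, rested 4 h at 37 C/5% CO2; compounds in DMSO pin-transferred; dexamethasone added to 5 nM final; 18 h at 37 C; B/G FRET substrate added, 2 h room temperature; fluorescence measured.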
# [20] = qHTS assay to test for compound auto fluorescence at 460 nm (blue) in HEK293 cell free culture (AID 720681)
# How it was run: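 Compounds were added to cell-free DMEM with 10% FBS and fluorescence read directly. The blue channel used 405 nm excitation and 460 nm emission, with triamterene as the reference fluorophore.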
# Sequence of Glucocorticoid receptor (Homo sapiens) (P04150 whole entry, looked up): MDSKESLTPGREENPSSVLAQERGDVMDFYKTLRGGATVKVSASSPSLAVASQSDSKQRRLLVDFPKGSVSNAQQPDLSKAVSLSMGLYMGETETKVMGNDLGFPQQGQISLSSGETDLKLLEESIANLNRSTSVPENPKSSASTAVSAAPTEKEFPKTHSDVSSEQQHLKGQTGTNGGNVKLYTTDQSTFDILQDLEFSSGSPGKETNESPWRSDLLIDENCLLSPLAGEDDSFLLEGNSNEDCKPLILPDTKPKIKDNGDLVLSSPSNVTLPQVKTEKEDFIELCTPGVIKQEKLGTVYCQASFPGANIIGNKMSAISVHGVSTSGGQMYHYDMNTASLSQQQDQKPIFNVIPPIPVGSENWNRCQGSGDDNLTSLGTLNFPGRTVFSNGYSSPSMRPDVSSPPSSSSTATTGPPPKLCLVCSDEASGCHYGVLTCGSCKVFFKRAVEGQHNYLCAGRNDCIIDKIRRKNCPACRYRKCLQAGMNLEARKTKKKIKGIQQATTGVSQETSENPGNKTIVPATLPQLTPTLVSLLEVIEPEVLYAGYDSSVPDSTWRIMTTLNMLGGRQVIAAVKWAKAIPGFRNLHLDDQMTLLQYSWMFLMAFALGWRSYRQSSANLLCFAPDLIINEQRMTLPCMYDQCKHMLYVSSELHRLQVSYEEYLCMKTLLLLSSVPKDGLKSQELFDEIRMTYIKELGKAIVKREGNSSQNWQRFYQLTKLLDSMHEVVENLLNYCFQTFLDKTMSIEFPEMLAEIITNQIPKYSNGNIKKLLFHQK
smiles,measurement,setting,value
CC(C)(C)CC(C)(C)c1ccc(Nc2ccc(C(C)(C)CC(C)(C)C)cc2)cc1,activation,[1],-6.72% [at 8.3 µM]
same,activation,[2],2.9% [at 8.08 µM]
same,"activity change, negative = cytotoxicity",[3],-13.1% [at 8.08 µM]
same,"activity, negative = cytotoxicity",[4],13.9% [at 8.08 µM]
same,"activity change, negative = cytotoxicity",[5],4.18% [at 8.08 µM]
same,"ratio activity, negative = MMP loss",[6],34.3% [at 8.08 µM]
same,"fluorescence, relative to Rose Bengal",[7],0.212% [at 3.72 µM]
same,"fluorescence, % of fluorescein control",[8],0.0549% [at 3.72 µM]
same,"fluorescence, % of triamterene",[9],-0.186% [at 3.72 µM]
same,"fluorescence, % of fluorescent control",[10],-0.94% [at 3.72 µM]
same,"fluorescence, % of fluorescein",[11],-0.0015% [at 3.72 µM]
same,activity change,[12],"0.0494% [at 3.72 µM, stronger effect = higher value]"
same,"fluorescence, % of fluorescent control",[13],0.0404% [at 3.72 µM]
same,"fluorescence, % of Rose Bengal",[14],0.189% [at 3.72 µM]
same,"fluorescence, % of fluorescent control",[15],0.0515% [at 3.72 µM]
same,"fluorescence, % of fluorescein control",[16],0.0526% [at 3.72 µM]
same,"fluorescence, % of fluorescent control",[17],0.0384% [at 3.72 µM]
same,activation,[18],-1.13% [at 6.9 µM]
same,"activity change, negative = inhibition",[19],-25.8% [at 7.04 µM]
O=C(O)[C@H](O)[C@@H](O)[C@H](O[C@@H]1O[C@H](CO)[C@H](O)[C@H](O)[C@H]1O)[C@H](O)CO,Potency,[1],inactive
same,Potency,[2],inactive
same,Potency,[3],inactive
same,Potency,[4],inactive
same,Potency,[5],inactive
same,Potency,[6],inactive
same,"fluorescence, relative to Rose Bengal",[7],0.507% [at 18.6 µM]
same,"fluorescence, % of fluorescein control",[8],0.0584% [at 18.6 µM]
same,"fluorescence, % of triamterene",[9],0.228% [at 18.6 µM]
same,"fluorescence, % of fluorescent control",[10],0.434% [at 18.6 µM]
same,"fluorescence, % of fluorescein",[11],-0.0275% [at 18.6 µM]
same,"fluorescence, % of fluorescent control",[20],-0.0747% [at 18.6 µM]
same,activity change,[12],"-0.0154% [at 18.6 µM, stronger effect = higher value]"
same,"fluorescence, % of fluorescent control",[13],-0.292% [at 18.6 µM]
same,"fluorescence, % of Rose Bengal",[14],0.117% [at 18.6 µM]
same,"fluorescence, % of fluorescent control",[15],0.0634% [at 18.6 µM]
same,"fluorescence, % of fluorescein control",[16],-0.112% [at 18.6 µM]
same,"fluorescence, % of fluorescent control",[17],0.0744% [at 18.6 µM]
same,Potency,[18],inactive
same,Potency,[19],inactive
C[Si](Cl)(c1ccccc1)c1ccccc1,Potency,[1],inactive
same,Potency,[2],inactive
same,Potency,[3],inactive
same,Potency,[4],inactive
same,Potency,[5],inactive
same,Potency,[6],26.6 µM (active)
same,Potency,[7],inactive
same,Potency,[8],inactive
same,Potency,[9],inactive
same,Potency,[10],inactive
same,Potency,[11],inactive
same,Potency,[20],inactive
same,Potency,[12],inactive
same,Potency,[13],inactive
same,Potency,[14],inactive
same,Potency,[16],inactive
same,Potency,[18],inactive
COc1cc(C)ccc1O,Potency,[1],inactive
same,Potency,[2],inactive
same,Potency,[3],inactive
same,Potency,[4],inactive
same,Potency,[5],inactive
same,Potency,[6],inactive
same,Potency,[7],inactive
same,Potency,[8],inactive
same,Potency,[9],inactive
same,Potency,[10],inactive
same,Potency,[11],inactive
same,Potency,[20],inactive
same,Potency,[12],inactive
same,Potency,[13],inactive
same,Potency,[14],inactive
same,Potency,[16],inactive
same,Potency,[17],inactive
same,Potency,[18],inactive
O[C@@H]([C@H](O)[C@H](O)CBr)[C@H](O)CBr,Potency,[1],inactive
same,Potency,[2],inactive
same,Potency,[3],inactive
same,Potency,[4],inactive
same,Potency,[5],inactive
same,Potency,[6],inactive
same,Potency,[7],inactive
same,Potency,[8],inactive
same,Potency,[9],inactive
same,Potency,[10],inactive
same,Potency,[11],inactive
same,Potency,[20],inactive
same,Potency,[12],inactive
same,Potency,[13],inactive
same,Potency,[14],inactive
same,Potency,[16],inactive
same,Potency,[17],inactive
CCCCCc1ccc(Cl)cc1,Potency,[1],inactive
same,Potency,[2],inactive
same,Potency,[3],inactive
same,Potency,[4],inactive
same,Potency,[5],inactive
same,Potency,[6],inactive
same,Potency,[7],inactive
same,Potency,[8],inactive
same,Potency,[9],inactive
same,Potency,[10],inactive
same,Potency,[11],inactive
same,Potency,[20],inactive
same,Potency,[12],inactive
same,Potency,[13],inactive
same,Potency,[14],inactive
same,Potency,[15],inactive
same,Potency,[17],inactive
same,Potency,[18],inactive
same,Potency,[19],inactive
